Assay results published in PubChem BioAssay (NCATS).
Inconclusive results are not listed. Calls of active or inactive are those of the source. Unless noted, how the calls were made is not given here.

Columns and labels:
[1] = qHTS profiling of the MIPE4 collection as inhibitors of Plasmodium falciparum (3D7) proliferation (AID 743344);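 further: scaled between DMSO vehicle wells and 0.29 µM artemisinin as full inhibition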; conditions: P. falciparum 3D7 in erythrocytes, SYBR Green DNA fluorescence, 72 h; at 28.5 µM unless noted
Procedure, shortened: (§1)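 Parasite DNA was quantified by SYBR Green I fluorescence (ex 485, em 535 nm) after overnight lysis in saponin/Triton buffer at room temperature. Cultures at 0.3% parasitemia and 2.5% hematocrit were first exposed to compound for 72 h at 37 C; signals were normalised to artemisinin (0.29 uM) and vehicle wells.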

[2] = qHTS profiling of the MIPE4 collection as inhibitors of Plasmodium falciparum (DD2) proliferation (AID 743345); conditions: P. falciparum Dd2 in erythrocytes, SYBR Green DNA, 72 h; at 28.5 µM unless noted
Procedure, shortened: as §1

[3] = qHTS profiling of the MIPE4 collection as inhibitors of Plasmodium falciparum (DD2) proliferation (Rep 2) (AID 743346); conditions: P. falciparum Dd2 in erythrocytes, SYBR Green DNA, 72 h; at 28.5 µM unless noted
Procedure, shortened: as §1

[4] = qHTS profiling of the MIPE4 collection as inhibitors of Plasmodium falciparum (HB3) proliferation (AID 743347);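 further: plate controls were DMSO vehicle wells for no effect and artemisinin wells for full effect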; conditions: P. falciparum HB3 in erythrocytes, SYBR Green DNA, 72 h; at 28.5 µM unless noted
Procedure, shortened: as §1

[5] = High-throughput drug toxicity screening in the BPDCN cell line Gen2.2 (AID 1224824); conditions: Gen2.2 BPDCN cells; at 45.8 µM (top of the series) unless noted;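 further: cells exposed to compounds for 48 h before reading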
Procedure, shortened: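 CellTiter-Glo luminescence read after 48 h compound exposure at 37 C defines viability; percent activity set with DMSO as 100% and bortezomib (9.2 uM final) as 0%. 500 exponentially growing cells per well, RPMI plus 10% FBS.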

[6] = High-throughput drug toxicity screening in the BPDCN cell line Cal-1 (AID 1224825); conditions: Cal-1 BPDCN cell viability, qHTS; at 45.8 µM (top of the series) unless noted
Procedure, shortened: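 Percent activity derived from CellTiter-Glo luminescence, scaling DMSO to 100% and 9.2 uM final bortezomib to 0%. BPDCN Cal-1 cells (500/well, RPMI plus 10% FBS) incubated with compounds 48 hours at 37C before reading.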

[7] = qHTS assay for measurement of the activity of small molecule inhibitors on Zika virus induced Caspase-3 activity in human iPSC derived neural progenitor cells (hNPCs) (AID 1224857; active means well fitted curve in the direction sought with a large enough effect; an effect the other way counts as inactive or inconclusive; further: nearly all actives have a fitted effect of over 65% in size; further: potency means the concentration at half of the fitted maximal effect)
Procedure, shortened: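 Caspase-3/7 induction by a 6-hour ZIKV infection was quantified with a luminescent Caspase-Glo 3/7 reagent incubated 30 minutes at room temperature. Compounds were preincubated with hNPCs for 1 hour; inhibition was calculated against uninfected and infected control wells.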

[8] = qHTS assay for measurement of the activity of small molecule inhibitors on Zika virus induced Caspase-3 activity in human astrocytoma cells (AID 1224859; active means well fitted curve in the direction sought with a large enough effect; an effect the other way counts as inactive or inconclusive; further: potency means the concentration at half of the fitted maximal effect)
Procedure, shortened: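 In SNB-19 cells plated at 250 cells/well and grown 16-20 h, compounds were applied 1 h before ZIKV (2 FFU/cell). Six hours later caspase-3/7 luminescence was recorded.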

[9] = qHTS Screen of the MIPE 4.0 Collection Against Ewings Sarcoma (TC32) (AID 1259256; active means well fitted curve in the direction sought with a large enough effect; an effect the other way counts as inactive or inconclusive; further: nearly all actives have a fitted effect of over 45% in size; further: potency means the concentration at half of the fitted maximal effect)
Procedure, shortened: (§2)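 Cells plated in serum-containing RPMI (5% FBS) and treated with compound dilutions for 48 h. Readout luminescent viability; normalization relied on vehicle (no inhibition) and media-only columns (full inhibition).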

[10] = qHTS profiling for inhibitors of Plasmodium falciparum (HB3) proliferation (AID 743324; active means well fitted curve in the direction sought with a large enough effect; an effect the other way counts as inactive or inconclusive;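 further: 100% = DMSO vehicle wells and 0% = artemisinin-treated control wells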); conditions: Plasmodium falciparum HB3 blood-stage proliferation; at 28.7 µM (top of the series) unless noted
Procedure, shortened: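 SYBR Green fluorescence (485 ex/535 em) of lysed cultures, incubated overnight at room temperature in the dark, quantifies parasite DNA. Infected erythrocytes at 0.3% parasitemia and 2.5% hematocrit were exposed 72 h; values normalized to DMSO and 0.29 uM artemisinin controls.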

[11] = qHTS Screen of the MIPE 4.0 Collection Against Ewings Sarcoma (RDES) (AID 1259252; active means well fitted curve in the direction sought with a large enough effect; an effect the other way counts as inactive or inconclusive; further: nearly all actives have a fitted effect of over 35% in size; further: potency means the concentration at half of the fitted maximal effect)
Procedure, shortened: as §2

[12] = qHTS Screen of the MIPE 4.0 Collection Against Ewings Sarcoma (TC71) (AID 1259253; active means well fitted curve in the direction sought with a large enough effect; an effect the other way counts as inactive or inconclusive; further: nearly all actives have a fitted effect of over 40% in size; further: potency means the concentration at half of the fitted maximal effect)
Procedure, shortened: as §2

[13] = qHTS Screen of the MIPE 4.0 Collection Against Ewings Sarcoma (EW8) (AID 1259255; active means well fitted curve in the direction sought with a large enough effect; an effect the other way counts as inactive or inconclusive; further: nearly all actives have a fitted effect of over 35% in size; further: potency means the concentration at half of the fitted maximal effect;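 on viability: 100% = DMSO-treated cells and 0% = medium-only wells without cells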)
Procedure, shortened: as §2

[14] = Identifying Small Molecule Inhibitors of Pancreatic Cancer Stem Cells (A2780, Spheroid) (AID 1259357; active means well fitted curve in the direction sought with a large enough effect; an effect the other way counts as inactive or inconclusive;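 further: spheroids pre-formed over 14 days in stem cell medium on hydrogel; potency means the concentration at half of the fitted maximal effect; compound exposure lasted 48 h before the ATP luminescence read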); conditions: Potency: A2780 spheroid viability
Procedure, shortened: (§3)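 Spheroids grown 14 days in stem cell media on hydrogel-coated nonadherent plates; 2D lines seeded directly. Compounds added after 4 h attachment, 48 h at 37C, 5% CO2; CellTiter-Glo luminescence normalized to DMSO (no inhibition) and no-cell wells (full inhibition).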

[15] = Identifying Small Molecule Inhibitors of Pancreatic Cancer Stem Cells (SN12C, Adherent) (AID 1259358; active means well fitted curve in the direction sought with a large enough effect; an effect the other way counts as inactive or inconclusive;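 further: cell survival measured after 48 h of compound exposure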; further: potency means the concentration at half of the fitted maximal effect)
Procedure, shortened: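 Pre-formed 14-day tumor spheroids or adherent cells dosed and incubated 48 h, 37C, 5% CO2. Viability assessed by CellTiter-Glo.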

[16] = qHTS assay to identify small molecule inhibitors of chordoma cells - UCH-1 (AID 1259355; active means well fitted curve in the direction sought with a large enough effect; an effect the other way counts as inactive or inconclusive; further: on the % scale 0 is the no-effect control and ±100 the full control effect; nearly all actives have a fitted effect of over 55% in size)
Procedure, shortened: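 800 cells/well, overnight attach; compounds pinned at 15 concs, then auranofin/camptothecin/doxorubicin/rubitecan/topotecan combo added; 48hr 37 C, 5% CO2; CellTiter-Glo, 30min RT, luminescence.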

[17] = qHTS assay to identify small molecule inhibitors of chordoma cells - UCH-2 (AID 1259356; active means well fitted curve in the direction sought with a large enough effect; an effect the other way counts as inactive or inconclusive; further: on the % scale 0 is the no-effect control and ±100 the full control effect)
[18] = Identifying Small Molecule Inhibitors of Pancreatic Cancer Stem Cells (SN12C, Spheroid) (AID 1259360; active means well fitted curve in the direction sought with a large enough effect; an effect the other way counts as inactive or inconclusive; further: potency means the concentration at half of the fitted maximal effect); conditions: Potency: SN12C spheroid viability
Procedure, shortened: as §3

| Structure (SMILES) | parasite growth, % of DMSO control [1] | parasite growth remaining, % of DMSO control (lower = more inhibition) [2] | parasite growth, % of control (lower = inhibition) [3] | growth, % of control [4] | cell viability, % of control (lower = more cytotoxic) [5] | viability (% of control) [6] | Potency [7] | Potency [8] | Potency [9] | remaining proliferation (% of control), lower = more inhibition [10] [%] | Potency [11] | Potency [12] | Potency [13] | Potency [14] | Potency [15] | outcome [16] | outcome [17] | Potency [18] |
| --- | --- | --- | --- | --- | --- | --- | --- | --- | --- | --- | --- | --- | --- | --- | --- | --- | --- | --- |
| C[C@H]1COC2=C1C(=O)C(=O)c1c2ccc2c1CCCC2(C)C | 5.99% | 12.1% | 15.5% | 9.95% | 23.4% | 56.6% | inactive | inactive | 23.5 µM (active) | – | – | – | – | – | – | – | – | – |
| CO[C@H]1C=CO[C@@]2(C)Oc3c(C)c(O)c4c(O)c(c(C=NN5CCN(C)CC5)c(O)c4c3C2=O)NC(=O)C(C)=CC=C[C@H](C)[C@H](O)[C@@H](C)[C@@H](O)[C@@H](C)[C@H](OC(C)=O)[C@H]1C | 5.51% [at 5.51 µM] | 11.4% [at 5.51 µM] | 10.3% [at 5.51 µM] | 3.06% [at 5.51 µM] | 73% [at 15.3 µM] | 41.4% [at 15.3 µM] | inactive | inactive | – | – | – | – | – | – | – | – | – | – |
| Nc1ccc(-c2ccc3ncc4ccc(=O)n(-c5cccc(C(F)(F)F)c5)c4c3c2)cn1 | 4.25% | 5.9% | 9.23% | 2.97% | 6.66% | – | inactive | inactive | – | -1.3 | 0.0148 µM (active) | 0.0083 µM (active) | 0.0066 µM (active) | 743 nM (active) | inactive | – | – | – |
| N#CC(c1ccc(Cl)cc1)c1c(Cl)cc(-n2ncc(=O)[nH]c2=O)cc1Cl (stereo unspecified) | 19.5% | 10.7% | 10.2% | 7.09% | 69.2% | 12.7% | inactive | inactive | inactive | – | – | – | – | – | – | inactive | inactive | – |
| CCOC(=O)c1c(CSc2ccccc2)n(C)c2cc(Br)c(O)c(CN(C)C)c12 | 8.99% | 10.6% | – | 2.97% | 164% | 52.2% | inactive | inactive | 13.2 µM (active) | – | – | – | 20.9 µM (active) | – | – | – | – | – |
| c1ccc(CNc2nc(N3CCOc4ccccc43)nc3c2CCCC3)cc1 | 10.7% | 70.4% | 21.3% | 8.4% | 233% | 95.6% | inactive | inactive | inactive | – | – | – | – | – | – | – | – | – |
| CO[C@H]1O[C@@H]2O[C@@]3(C)CC[C@@H]4[C@@H](C)CC[C@@H]([C@H]1C)[C@@]24OO3 | 20.7% | 7.38% | 9.94% | 46% | 62.1% | – | inactive | inactive | – | – | – | 4.69 µM (active) | 5.9 µM (active) | – | – | – | – | – |
| COC(=O)N1CCN(Cc2cccc(NC(=O)Nc3ccc(C)nc3)c2F)CC1 | 20.8% | 71.8% | 41.1% | 29.8% | 149% | – | inactive | inactive | inactive | – | – | 8.33 µM (active) | inactive | – | – | – | – | – |
| CON(C)C(=O)N1N=C(c2cc(F)ccc2F)S[C@]1(CCCN)c1ccccc1 | 13.1% | 10.1% | 18.3% | 8.3% | 16.8% | – | inactive | inactive | inactive | – | – | inactive | inactive | – | – | – | – | – |
| COC(=O)Nc1ccc(-c2nc(N3CCOCC3)c3cnn(C4CCN(C(=O)OC)CC4)c3n2)cc1 | 11.1% | 14.3% | 27.4% | 7.52% | 8.32% | – | inactive | inactive | – | 0.698 | 0.0372 µM (active) | – | 0.148 µM (active) | – | 264 nM (active) | – | – | 1.05 µM (active) |
| CN(C)CCOc1ccc(-c2nc(-c3ccc4c(c3)CCC4=NO)c(-c3ccncc3)[nH]2)cc1 | 4.92% | 6.01% | 6.72% | – | 7.29% | – | inactive | inactive | 23.5 µM (active) | – | 33.2 µM (active) | 26.4 µM (active) | – | – | – | – | – | – |
| CNc1nc(-c2ccc3c(N)n[nH]c3c2)cc(N2C[C@@H](C(=O)NC3CCCCC3)CC[C@@H]2C)n1 | 5.06% | 8.54% | 11.4% | – | 6.94% | – | inactive | inactive | 6.62 µM (active) | – | 6.62 µM (active) | 20.9 µM (active) | – | – | – | – | – | – |
| Oc1ccc(C=Cc2cc(O)cc(O)c2)cc1 | 49.1% | 96.9% | 40.6% | 13% | 240% | – | 11.8 µM (active) | 6.62 µM (active) | 18.7 µM (active) | – | 18.7 µM (active) | – | – | – | – | – | – | – |
| CCCCN(CCCC)CC(O)c1cc(Cl)cc2c1-c1ccc(Cl)cc1C2=Cc1ccc(Cl)cc1 (stereo unspecified) | 8.66% | 7.19% | 11.5% | 11.8% | 27% | – | inactive | inactive | – | – | inactive | – | inactive | – | – | – | – | – |
